Screens from PubChem BioAssay.
Granule exo inh: blocks lytic granule exocytosis. TALL-104 LAMP-1 surface exposure, flow cytometry; cells stimulated with thapsigargin and PMA. inhibition, % at 10 µM. hit rate 0.66% among 360,000. AID 651702;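 active = inhibition above about 55%, limit read from the data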
ABHD5-PLIN5 inh: blocks binding of human ABHD5 to perilipin-5; inhibition, % at 4 µM; Split G. princeps luciferase complementation, luminescence, 4 h; hit rate 0.78% among 360,000; AID 602281;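 active = inhibition above the mean inhibition across every tested compound plus 3 SD, cut at about 22% in these data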;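 note: 0% = DMSO only wells and the 100% control is not disclosed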
Rce1 inh: blocks yeast Ras-converting enzyme; Q03530; calls only; hit rate 0.27% among 290,000; yeast membranes, quenched prenylated peptide cleavage fluorescence; AID 2563;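 active = fall in fluorescence gain of 50% or more versus controls, with final raw signal at or below 3038400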;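 note: plate controls were neutral control wells for no effect and wells lacking membranes for full effect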
PfM18AAP inh-1: blocks P. falciparum M18 aspartyl aminopeptidase. hit rate 1.2% among 290,000. recombinant PfM18AAP, H-Glu-NHMec fluorogenic cleavage. inhibition, % at 7.35 µM. AID 1822;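 active = inhibition above the campaign mean inhibition over all tested compounds plus 3 SD, cut at about 28% in these data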;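 note: 0% = plate median of test compound wells and 100% = 2 mM ZnCl2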
Platelet DG rel: platelet dense granule release activity. human platelet-rich plasma, SFLLRN dense granule ATP release, luminescence. inhibition, %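 (compounds screened at 7.5 µM in platelet-rich plasma)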. hit rate 0.22% among 300,000. AID 1663;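 active = mean replicate score, as percent of positive control, at or above 50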
PfM18AAP inh-2: PfM18AAP inhibition, confirmation; shares compounds with PfM18AAP inh-1; recombinant PfM18AAP, H-Glu-NHMec fluorogenic cleavage; inhibition, % at 7.35 µM; hit rate 28% among 2,400; AID 2170;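 active = mean inhibition over replicate wells above the hit cutoff set for the earlier primary screen, cut at about 29% in these data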;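 note: 0% = median of test compound wells and 100% = 2 mM ZnCl2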
CTSL1 confirm: Cathepsin L (human) inhibition, confirmation. shares compounds with PfM18AAP inh-1. purified cathepsin L1, Z-Leu-Arg-MCA fluorescence. inhibition, % at 5.96 µM. 2,400 tested, under 10 active. AID 2178;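 active = average inhibition across replicates above the hit cutoff set in the earlier primary screen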;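 note: 0% = median of test compound wells and 100% = Z-Phe-Ala-diazomethylketone 1 µM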
ABHD5-PLIN5 conf: confirmation of human ABHD5-PLIN5 interaction inhibitors; shares compounds with ABHD5-PLIN5 inh; biochemical ABHD5-PLIN5 interaction, luminescence; inhibition, % at 4 µM; hit rate 67% among 2,200; AID 651612; in the data active = inhibition above about 23%;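 note: 0% = DMSO vehicle wells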
HNF4 counter: active in HNF4 split-luciferase counter-screen for ABHD5-PLIN5 inhibitors; shares compounds with ABHD5-PLIN5 inh; HNF4 dimerization, luminescence, biochemical; inhibition, % at 4 µM; hit rate 77% among 2,200;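 active = mean inhibition across replicate wells exceeding the computed hit threshold, cut at about 13% in these data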;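 note: light from luciferase halves that rejoin when HNF4 fusion proteins dimerize; 0% = DMSO only wells and the 100% control is not given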
Target sequence (P41235 whole entry, looked up, the tested form may be a part): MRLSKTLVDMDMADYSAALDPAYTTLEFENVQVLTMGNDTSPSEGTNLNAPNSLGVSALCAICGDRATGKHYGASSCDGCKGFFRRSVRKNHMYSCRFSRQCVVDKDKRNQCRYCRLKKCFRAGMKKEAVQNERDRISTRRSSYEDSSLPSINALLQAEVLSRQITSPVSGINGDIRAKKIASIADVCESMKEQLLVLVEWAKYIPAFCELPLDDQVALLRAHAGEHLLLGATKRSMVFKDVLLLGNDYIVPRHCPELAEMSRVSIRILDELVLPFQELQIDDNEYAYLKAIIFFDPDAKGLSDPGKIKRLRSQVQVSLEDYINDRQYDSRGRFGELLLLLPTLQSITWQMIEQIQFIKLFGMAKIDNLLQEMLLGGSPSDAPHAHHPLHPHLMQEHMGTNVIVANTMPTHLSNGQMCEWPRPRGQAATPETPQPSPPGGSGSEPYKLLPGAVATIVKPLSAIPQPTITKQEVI
Exocytosis CP01: blocks lytic granule exocytosis | shares compounds with Granule exo inh | TALL-104 cells, LAMP-1 externalization, flow cytometry; stimulated with PMA plus thapsigargin | inhibition, % at 10 µM | hit rate 11% among 1,500 | AID 651954; in the data active = inhibition above about 60%;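 note: 0% = stimulated vehicle wells and 100% = unstimulated wells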
The depositor's hits bear a star; i = inactive; x = not tested or not shown. Rows were chosen to be rich in hits. Some 2.6% of all compounds tested hit in one or more screens of this group.

SMILES	Granule exo inh	ABHD5-PLIN5 inh	Rce1 inh	PfM18AAP inh-1	Platelet DG rel	ABHD5-PLIN5 conf	HNF4 counter	others
O=C(O)CCn1c2c(c3ccccc31)CCCC2	2	-6	i	45*	-3	x	x	PfM18AAP inh-2=-28;CTSL1 confirm=4
Cc1ccc(/C=C2/NC(=O)N(Cc3ccccc3)C2=O)o1	58*	44*	i	-5	-6	58*	68*	Exocytosis CP01=-9
c1ccc(C2CCC3(CC2)Oc2ccccc2C2CC(c4cccnc4)=NN23)cc1 (stereo not given)	x	x	i	18	0	x	x
Cc1ccc(-n2sc3ccccc3c2=O)cc1	74*	31*	i	66*	17	10	114*	PfM18AAP inh-2=76*;CTSL1 confirm=6;Exocytosis CP01=33
O=C(O)c1cc(NC(=O)c2ccc([N+](=O)[O-])cc2)cc(NC(=O)c2ccc([N+](=O)[O-])cc2)c1	-7	2	i	-6	-3	x	x
COc1ccc(NC(=S)N(CCCN2CCOCC2)Cc2cn(C)c3ccccc23)cc1	-1	-2	i	10	-3	x	x
O=C(CCN1CCc2ccccc2C(c2ccccc2)C1)c1ccc2c(c1)OCCO2 (stereo not given)	96*	26*	i	-83	2	23*	86*	Exocytosis CP01=81*
O=C(Nc1ccc(N2CCOCC2)cc1)c1ccc2nc(-c3ccco3)c(-c3ccco3)nc2c1	-1	0	i	6	9	x	x
CSc1sc(-c2ccnc(SCC(=O)C(C)(C)C)n2)c2c1C(=O)CC(C)(C)C2	-4	23*	i	35*	-16	-5	-5	PfM18AAP inh-2=-26;CTSL1 confirm=3
Fc1cccc(Cc2c(-c3ccco3)nc3ccc(Br)cn23)c1	59*	72*	x	x	x	44*	78*	Exocytosis CP01=-1
N#CC(C#N)=Cc1ccc(-c2ccc(S(=O)(=O)N=C(N)N)cc2)o1	-3	28*	i	9	8	41*	35*
CCCCC[C@@H](C)N1C[C@@H](COCc2ccccc2)Oc2cc(N3CC[C@@H](O)C3)ccc2S1(=O)=O	-3	-7	x	x	x	x	x
C=CCOc1ccc(-c2nc3c(c(=O)[nH]c(=O)n3CCCC)n2C)cc1Br	-8	0	i	-7	5	x	x
CCOc1ncccc1C(=O)OCC(=O)Nc1ccc2c(c1)CCC2	6	1	x	x	x	x	x
CCN(CC)c1nc(Nc2ccccc2)nc(Oc2ccc(=O)n(C)n2)n1	-7	3	i	1	-4	x	x
O=C1Nc2ccc(Br)cc2/C1=C/C(=O)c1ccccc1	73*	85*	x	x	x	88*	80*	Exocytosis CP01=83*
S=c1[nH]nc(-c2ccccc2Cl)n1/N=C/C=C/c1ccco1	-9	-5	i	22	-1	x	x
O=C1OC(/C(=C\Nc2ccccc2)[N+](=O)[O-])c2ccccc21 (stereo not given)	5	42*	i	47*	5	7	26*	PfM18AAP inh-2=-36;CTSL1 confirm=-3
O=S(=O)(Nc1cc(Sc2ncn[nH]2)c(O)c2ccccc12)c1ccccc1	101*	-4	x	38*	x	x	x	PfM18AAP inh-2=-202;CTSL1 confirm=-3;Exocytosis CP01=103*
COCC(=O)Nc1ccccc1Br	4	-2	i	1	7	x	x
C#Cc1ccc([C@@H]2C=C(C(=O)O)O[C@H](OCC)[C@H]2CCCO)cc1	0	4	i	x	-3	x	x
CN(C)c1ccc(CNCC2CCCO2)cc1 (stereo not given)	-4	-2	i	2	1	x	x
COc1ccccc1CNC(=O)c1cc2c(C)nn(Cc3ccc(F)cc3)c2s1	-2	6	i	-4	-1	x	x
COc1ccc(C(=O)/C=C/c2ccc(O)cc2)cc1	-3	5	i	6	33	x	x
O=c1cc(-c2ccc(O)cc2)oc2c(O)c(O)c(O)c(O)c12	2	34*	x	52*	x	-6	14*	PfM18AAP inh-2=18;CTSL1 confirm=2
SMILES	Granule exo inh	ABHD5-PLIN5 inh	Rce1 inh	PfM18AAP inh-1	Platelet DG rel	ABHD5-PLIN5 conf	HNF4 counter	others
Cc1nn(Cc2c(Cl)cccc2Cl)c(C)c1NC(=O)c1sc2ccccc2c1Cl	1	1	i	-11	0	x	x
COc1ccc(CCn2c(N)cc(=O)[nH]c2=O)cc1OC	-10	10	x	-6	7	x	x
Fc1cccc(Cc2c(-c3ccco3)nc3c4ccccc4ccn23)c1	87*	26*	x	x	x	13	23*	Exocytosis CP01=31
OCC1(Cc2ccccc2Cl)CCN(C/C=C/c2ccccc2)CC1	-3	6	i	-6	-2	x	x
O=C(CCC1CCCC1)NCCCN1CCOCC1	-7	0	i	2	3	x	x
O=C(N1CCCCC1)N1CCN(C(c2ccccc2)c2ccccc2)CC1	0	-8	i	3	9	x	x
COc1cc(N=c2ssnc2Cl)cc(OC)c1OC	99*	61*	i	39*	0	68*	103*	PfM18AAP inh-2=-53;CTSL1 confirm=3
O=C(Cn1sc2ccccc2c1=O)NC12CC3CC(CC(C3)C1)C2	104*	59*	i	34*	4	x	x	PfM18AAP inh-2=21;CTSL1 confirm=1;Exocytosis CP01=100*
Clc1ccc(Oc2cccc(/C=N/n3cnnc3)c2)cc1	0	-6	i	6	3	x	x
CC(=O)N1CCN(c2ccc(N=Cc3c(O)n(Cc4ccccc4)c(=O)[nH]c3=O)cc2)CC1	1	4	i	33*	-2	x	x	PfM18AAP inh-2=-59;CTSL1 confirm=-8
Nc1c(C(=O)c2ccccc2)sc2nsc(SCCN3CCCC3)c12	64*	1	i	35*	7	x	x	PfM18AAP inh-2=-30;CTSL1 confirm=-4;Exocytosis CP01=-4
CCc1ccccc1Cn1c(=O)oc2cccnc21	3	6	i	5	13	x	x
Cc1cc(C)c(C(=O)/C=C/c2ccc3c(c2)OCO3)c(=O)[nH]1	5	2	i	0	0	x	x
Cc1ccc(-n2c(COc3cccc(C)c3)n[nH]c2=S)cc1	-4	-9	i	8	-2	x	x
COc1ccc(CCNCc2cc(C)n(-c3ccc(OC)cc3)c2C)cc1	61*	-8	i	42*	-6	x	x	PfM18AAP inh-2=-10;CTSL1 confirm=-3;Exocytosis CP01=1
O=C(NNC(=O)c1ccccc1OCc1ccccc1)c1ccccc1F	-10	-1	i	7	1	x	x
COCCCNC(=O)C[C@H]1C[C@H](C(=O)N2CCCCC2)[C@@]2(CCc3ccccc3)c3[nH]c4cc(-c5ccco5)ccc4c3CCN2C1=O	4	28*	x	x	x	12	26*
S=c1nccc(-c2ccc(Cl)cc2)[nH]1	4	-5	i	1	-9	x	x
O=c1nc(/C=C/c2cccn2-c2ccc([N+](=O)[O-])cc2)cc(C(F)(F)F)[nH]1	-2	-4	i	7	11	x	x
COc1ccc(C(C)=O)cc1COC(=O)c1cc2ccccc2cc1O	91*	0	i	-9	13	x	x	Exocytosis CP01=-5
COc1ccc(Nc2cccccc2=O)cc1	4	0	i	0	7	x	x
